For 36 molecules, Potency and outcome results are on record in PubChem BioAssay (Tox21).

Assay [1] in a line: qHTS assay to identify small molecule antagonists of the retinoid acid receptor (RAR) signaling pathway - cell viability counter screen (AID 1159551). Further: nearly all actives have a fitted effect of over 35% in size. Further: potency means the concentration at half of the fitted maximal effect. An outline of the steps: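 Retinol-stimulated (1 uM final) C3RL4 cells, compound 6 h, 37 C; readout CellTiter-Glo luminescence (ATP) after 30 min RT incubation.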
For orientation: qHTS replaces the single test concentration by a dilution series.

Assay [2] in a line: qHTS assay to identify small molecule antagonists of the retinoic acid receptor (RAR) signaling pathway (AID 1159552; further: nearly all actives have a fitted effect of over 50% in size; further: potency means the concentration at half of the fitted maximal effect). An outline of the steps:
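Cells of the C3RL4 line were seeded, incubated overnight, then dosed with compounds in DMSO followed immediately by retinol (1 uM final). Six hours later luciferase detection reagent went in; signal was measured after 30 min at RT.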

The nature of assay [3]: qHTS assay to identify small molecule agonists of the retinoic acid receptor (RAR) signaling pathway (AID 1159553). Further: potency means the concentration at half of the fitted maximal effect. An outline of the steps:
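Reporter readout comes from luciferase under RARE control in C3RL4 cells; compound exposure lasts 6 hr at 37 C in 5% CO2, and luminescence is recorded following a 30 min room-temperature incubation with reagent.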

Assay [4] in a line: qHTS assay to identify small molecule antagonists of the estrogen related receptor (ERR) signaling pathway from Tox21 library - cell viability counter screen (AID 1224834). Further: nearly all actives have a fitted effect of over 30% in size. Further: potency means the concentration at half of the fitted maximal effect. An outline of the steps:
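After 17.5 h of compound exposure at 37 C, ERR cells are incubated with CellTiter-Fluor for 30 min and fluorescence intensity serves as the viability measure.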

Assay [5] is described as follows: qHTS assay to identify small molecule antagonists of the estrogen related receptor (ERR) signaling pathway - cell viability counter screen (AID 1224818). Further: series mostly up to about 46 µM. The essentials:
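After a 6 h pre-incubation, ERR cells were dosed by pin tool with compounds, positive/negative controls or DMSO alone. Following 17.5 h at 37 C and 30 min with CellTiter-Fluor, fluorescence was recorded.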

A short description of assay [6]: qHTS assay to identify small molecule antagonists of the estrogen related receptor (ERR) signaling pathway (AID 1224819;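 further: luminescence from an ERR-driven luciferase reporter measured with One-Glo reagent; series mostly up to about 46 µM; nearly all actives have a fitted effect of over 50% in size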). An outline of the steps:
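Luminescence readout (One-Glo, 30 min, RT) of ERR cell line after 18 h compound exposure at 37 C; cells seeded 2,000/well, pre-incubated 6 h, compounds pinned from DMSO stocks.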

The nature of assay [7]: qHTS assay to identify small molecule agonists of the estrogen related receptor (ERR) signaling pathway (AID 1224820). The essentials: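 Quantitative HTS of the LOPAC library used NTP ERR reporter cells treated 18 h at 37 C. Signal is luminescence after One-Glo addition and a 30 min room-temperature incubation.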
Assay [8] concerns estrogen-related receptor alpha (ERRalpha) with PGC-1alpha coactivator, human. The experiment in a line: qHTS assay to identify small molecule antagonists of the estrogen related receptor signaling pathway with the pleiotropic PPARgamma coactivator (PGC) (AID 1224821; calls by dose curve;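 further: series mostly up to about 46 µM; lower luminescence signal means antagonism of PGC/ERR signalling; nearly all actives have a fitted effect of over 50% in size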). An outline of the steps: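 Quantitative HTS for antagonism: PGC/ERR cells received compounds after 6 h attachment and were incubated 18 h at 37 C, with luminescence (One-Glo) as the endpoint.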

Assay [9] can be described thus: qHTS assay to identify small molecule antagonists of the estrogen related receptor signaling pathway with the pleiotropic PPARgamma coactivator (PGC) cell viability counter screen (AID 1224822; further: series mostly up to about 46 µM). An outline of the steps: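 PGC/ERR cells were plated at 2,000 per well and allowed 6 h to settle before compound addition. Following 17.5 h at 37 C, CellTiter-Fluor reagent was added and fluorescence was read 30 min later.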

A short description of assay [10]: qHTS assay to identify small molecule agonists of the estrogen related receptor signaling pathway with the pleiotropic PPARgamma coactivator (PGC) (AID 1224823). The essentials:
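Cell-based luciferase assay in the NTP-supplied PGC/ERR line, 2,000 cells/well; 18 h compound exposure at 37 C, luminescence after One-Glo.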

Each structure is given as a SMILES string. Several values for one entry are separate records, joined by “and”; a condition that tells them apart may be missing. Equal entries are not always repeated. Inconclusive results are not listed. Activity calls are given as the source filed them. Unless noted, the call rests on the fitted dose curve; in most records, active means well fitted curve in the direction sought with a large enough effect in the repeat runs; inconclusive means weak or mixed curves; inactive means no such curve, though single readings can be large; an effect the other way counts as inactive or inconclusive.

As for `CC(C)(C)NCC(O)COc1ccccc1OCC1CCCO1` (stereo unspecified), the Potency entry in assay [1], in assay [2], in assay [3] and in [4] was “inactive” in each case.
Turning to `Oc1c(Cl)cc(Cl)cc1Sc1cc(Cl)cc(Cl)c1O`, the Potency result in [1] and in [3] was “inactive” throughout. Besides, the Potency in assay [2] was 30.7 µM (active) and 27.8 µM (active) and 27.3 µM (active); in assay [4], 21.7 µM (active) and 24.3 µM (active).
Consider `CO[Si](OC)(OC)c1ccccc1`, for which the Potency result in assay [1], in assay [2], in assay [3] and in [4] was “inactive” in each case.
Regarding `O=C(O)c1cn(-c2ccc(F)cc2)c2cc(N3CCNCC3)c(F)cc2c1=O`, the Potency result in assay [1], in assay [2], in assay [3] and in assay [4] was “inactive” in each case.
Take `CC(C)(C)c1ccccc1`: the Potency result in assay [1], in assay [2], in assay [3] and in [4] was “inactive” in each case.
Turning to `CCc1ccc(C(c2ccc(CC)cc2)C(Cl)Cl)cc1`, the Potency entry in assay [1], in assay [2], in [3] and in assay [4] was “inactive” each time.
Consider `COc1ccc(COC(C)=O)cc1`, for which the Potency entry in assay [1], in assay [2], in assay [3] and in assay [4] was “inactive” throughout.
With `CCOc1ccc2c(c1)C(C)=CC(C)(C)N2`, the Potency result in assay [1], in assay [2] and in [4] was “inactive” each time. In addition, the Potency in assay [3] was 54.2 µM (active) and 61.1 µM (active).
Consider `O=C(Oc1ccccc1)c1ccccc1O`, for which the Potency entry in assay [1], in assay [2], in assay [3] and in assay [4] was “inactive” each time.
For `O=C1Nc2ccccc2C1(c1ccc(O)cc1)c1ccc(O)cc1`, the Potency entry in assay [1] and in assay [3] was “inactive” each time. Moreover, the figures for the Potency in assay [2] and in [4] were 61.1 µM (active) and 43.3 µM (active), respectively.
For the molecule `CN1C(=O)c2ccc([N+](=O)[O-])cc2C1=O`, the Potency entry in [1], in assay [2], in assay [3] and in assay [4] was “inactive” each time.
For `CCN(CC)c1ccc2c(C)cc(=O)oc2c1`, the Potency entry in assay [1], in assay [2], in assay [3] and in assay [4] was “inactive” throughout.
Consider `CCCCCCC(O)CCCCCCCCCCC(=O)O` (stereo unspecified), for which the Potency entry in [1], in [2], in assay [3] and in [4] was “inactive” each time.
Take `OCC(CO)N[C@H]1C[C@](O)(CO)[C@@H](O)[C@H](O)[C@H]1O`: the Potency result in assay [1], in assay [2], in assay [3] and in assay [4] was “inactive” each time.
Regarding `CCC(CO)(CO)COCC(CC)(CO)CO`, the Potency result in assay [1], in [2], in [3] and in assay [4] was “inactive” throughout.
Take `CCOC(=O)C(C)C(C)=O` (stereo unspecified): the Potency result in assay [1], in assay [2], in [3] and in assay [4] was “inactive” in each case.
With `O=C(O)c1cccc(C(=O)O)c1`, the Potency result in [1], in assay [2], in assay [3] and in assay [4] was “inactive” in each case.
With `Nc1ccc2cc3ccccc3cc2c1`, the Potency entry in assay [1], in [2] and in assay [4] was “inactive” in each case. Further, the Potency in assay [3] was 5.54 µM (active) and 34.4 µM (active).
Take `C=CS(=O)(=O)O`: the Potency result in [1], in [2], in assay [3] and in assay [4] was “inactive” each time.
Take `C[N+]1([O-])CCOCC1`: the Potency result in [1], in assay [2], in assay [3] and in assay [4] was “inactive” in each case.
Turning to `CC(C)(O)CCC(C)(C)O`, the Potency entry in [1], in assay [2], in assay [3] and in [4] was “inactive” throughout.
With `O=C(O[C@@H]1Cc2c(O)cc(O)cc2O[C@@H]1c1cc(O)c(O)c(O)c1)c1cc(O)c(O)c(O)c1`, the Potency entry in assay [1], in assay [2] and in assay [3] was “inactive” throughout. The Potency in assay [4] was 48.7 µM (active) and 52.5 µM (active).
As for `COc1ccc(Cc2cnc(N)nc2N)cc1OC`, the Potency result in [1], in assay [2], in assay [3] and in assay [4] was “inactive” throughout.
Take `C#CC(C)(CC)OC(=O)c1ccccc1C(=O)O` (stereo unspecified): the Potency result in [1], in [2], in assay [3] and in [4] was “inactive” throughout.
For the molecule `CC[C@@H](N)CO`, the Potency result in [1], in assay [2], in [3] and in assay [4] was “inactive” throughout.
Regarding `COC(=O)c1cccc(C(=O)OC)c1`, the Potency result in [1], in [2], in assay [3] and in [4] was “inactive” throughout.
Take `Cc1cccc([N+](=O)[O-])c1C(=O)O`: the Potency entry in assay [1] and in assay [3] was “inactive” each time.
Regarding `Nc1nc2ccccc2[nH]1`, the Potency entry in [1], in assay [3] and in assay [4] was “inactive” in each case.
`CC(C)(c1ccccc1)c1ccc(Nc2ccc(C(C)(C)c3ccccc3)cc2)cc1`: the Potency result in assay [1] and in assay [3] was “inactive” each time.
Consider `CCCCOCCOC(=O)c1ccccc1C(=O)OCCOCCCC`, for which the Potency entry in assay [1], in assay [2] and in assay [4] was “inactive” throughout.
On to `CCN1CCCC1CNC(=O)c1cc(S(=O)(=O)CC)c(N)cc1OC` (stereo unspecified), for which the Potency entry in assay [1], in assay [3], in [5], in assay [6], in assay [8] and in assay [9] was “inactive” in each case. Besides, the result in assay [7] and in [10] was inactive.
Turning to `CCCCCCCCCCCCCC[P+](CCCC)(CCCC)CCCC`, the Potency in assay [1] is 43 µM (active) and 43.3 µM (active); in assay [2] it was 9.63 µM (active) and 9.69 µM (active); in assay [4] it was 21.6 µM (active) and 27.3 µM (active).
As for `NC(N)=Nc1nc(CSCC/C(N)=N/S(N)(=O)=O)cs1`, the Potency entry in assay [1], in assay [3], in [5], in assay [6], in assay [8] and in assay [9] was “inactive” in each case. For the same molecule, the molecule was called inactive in assay [7] and in assay [10].
In the case of `Cc1scc2c1N(C(=O)CN1CCN(C)CC1)c1ccccc1NC2=O`, the Potency entry in [1], in [3], in assay [5], in [9] and in assay [4] was “inactive” throughout.
For the molecule `NC(N)=NC(=O)Cc1c(Cl)cccc1Cl`, the Potency entry in [1], in assay [3], in assay [5], in assay [6], in assay [8] and in assay [9] was “inactive” each time. For the same molecule, in assay [4], the Potency result is “inactive”. In addition, the molecule was classed as inactive in assay [7] and in [10].
As to `CNC1(C)C2CCC(C2)C1(C)C` (stereo unspecified), the Potency entry in [1], in assay [3], in assay [5], in assay [6], in assay [8] and in assay [9] was “inactive” each time. For the same molecule, the Potency result in assay [4] was “inactive”. In addition, the molecule was classed as inactive in [7] and in assay [10].
